Test results from the GenesisPotency data set.
Screen size: about 1,300 compounds; about 55 (4%) were called active.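 Rule for the calls: active = fitted EC50 between 10 nM and 100 µM, Hill slope size 0.5 to 2, real signal loss, low interference; inactive = the rest.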 The list is a sample of the results. Entries with a potency or affinity are not part of this list.

Each compound was assayed against Ras-related C3 botulinum toxin substrate 1, Mus musculus (UniProt P63001) (assay: activated Rac1 mutant nucleotide-binding inhibitors – biochemical, multiplex, GST-Rac1 beads, Bodipy-FL-GTP, flow cytometry, dose response (AID 1339)).
With `COC(=O)c1cccc(NC(=O)c2nn(C)c(=O)c3ccccc23)c1` the outcome was “inactive”.
`Cc1ccc(C)c(N(CC(N)=O)S(C)(=O)=O)c1` was tested, and the outcome was “inactive”.
With `Cc1nc2ccc(NC(=O)COc3ccccc3)cc2s1` the outcome was “inactive”.
For `CCOC(=O)Cn1c(=O)c2c(nc(N3CCCCC3)n2C)n(C)c1=O`, the outcome was “inactive”.
`O=C(O)c1ccc(CNCc2ccc(F)cc2)s1` was tested, and the outcome was “inactive”.
With `CCc1ccccc1NCc1sc(C(=O)O)cc1C` the outcome was “inactive”.
For `Cc1cccc(CNc2nc(C)ccc2C(=O)O)c1`, the outcome was “inactive”.
With `Cc1cc(C(F)F)n2nc(C(=O)Nc3ccc(S(=O)(=O)N4CCCCCC4)cc3)nc2n1` the outcome was “inactive”.
For `CCC(=O)c1ccc(OCC(=O)O)c(OC)c1`, the outcome was “inactive”.
For `O=C(CNC(=O)c1ccco1)OCN1C(=O)c2ccccc2C1=O`, the outcome was “inactive”.
With `COc1ccc(CCNC(=O)C2CCCN2C(=O)NC2CCCCC2)cc1OC` (stereo not given) the outcome was “inactive”.
`CC(C)(C)NC(=O)CSc1nccn1Cc1ccccc1` was tested, and the outcome was “inactive”.
In the case of `CCCCNC(=O)c1cc([N+](=O)[O-])[nH]n1`, the outcome is reported as “inactive”.
With `Nc1nc(CN2CCN(c3ccccc3F)CC2)nc(N2CCCc3ccccc32)n1` the outcome was “inactive”.
With `COc1cccc(OCc2c(C)cccc2C)c1C(=O)O` the outcome was “inactive”.
`CCn1c2ccccc2c2nc3cc(C(=O)O)ccc3nc21` was tested, and the outcome was “inactive”.
`COc1cccc(NC(=O)NCCCN2CCN(c3ccc(F)cc3)CC2)c1` was tested, and the outcome was “inactive”.
With `Cc1nn(-c2ccc(F)cc2)c(Cl)c1/C=C(\CCC(=O)O)c1nc2ccccc2s1` the outcome was “inactive”.
For `Cn1c(=O)cc(N2CCOCC2)[nH]c1=O`, the outcome was “inactive”.
`Cc1cc2nc3c(=O)n(C4CCCCC4)c(=O)[nH]c3nc2cc1N` was tested, and the outcome was “inactive”.
`CNC(=O)C(C)NS(=O)(=O)c1ccc(F)cc1` (stereo not given) was tested, and the outcome was “inactive”.
In the case of `NC(=O)COC(=O)c1cccc2c1-c1ccccc1C2=O`, the outcome is reported as “inactive”.
For `O=C(O)c1cc([N+](=O)[O-])ccc1NCc1ccccc1Cl`, the outcome was “inactive”.
With `COc1cc(-c2cc(=O)c3c(O)cc(O)cc3o2)ccc1O` the outcome was “inactive”.
With `O=C(Cc1ccc(Nc2nc(=S)[nH]c3ccccc23)cc1)NC1CCCCC1` the outcome was “inactive”.
For `Cc1cc(C(F)(F)F)c(C#N)c(SCC(=O)Nc2nc3ccccc3s2)n1`, the outcome was “inactive”.
`O=C(CSc1n[nH]c(=O)[nH]c1=O)N/N=C/c1ccccc1` was tested, and the outcome was “inactive”.
In the case of `O=C1CN=C(c2ccccc2)c2cc(Br)ccc2N1Cc1cc(=O)n2ccccc2n1`, the outcome is reported as “inactive”.
For `CC(C)[C@H](NC(=O)c1ccccc1)C(=O)OCC(=O)NCCc1ccc(F)cc1`, the outcome was “inactive”.
`O=C(NCc1cccs1)c1cccn2c(=O)c3sccc3nc12` was tested, and the outcome was “inactive”.
In the case of `Cc1cc(C)cc(C(=O)N(NC(=O)Nc2ccc(Cl)cc2)C(C)(C)C)c1`, the outcome is reported as “inactive”.
In the case of `Cn1c(NC(=S)Nc2ccccc2)nc2ccccc21`, the outcome is reported as “inactive”.
For `O=C(Nc1cccc(-c2ccc3nncn3n2)c1)c1ccco1`, the outcome was “inactive”.
For `CC(C)CCNC(=O)Cc1ccc(Nc2nc(=S)[nH]c3ccccc23)cc1`, the outcome was “inactive”.
For `CCOc1c2ccc(C(=O)N[C@H](C)C3CCCCC3)cc2nn1CCOC`, the outcome was “inactive”.
In the case of `CS(=O)(=O)N1N=C(c2ccccc2)CC1c1ccc2c(c1)OCO2` (stereo not given), the outcome is reported as “inactive”.
`Cc1ccc(-c2cn3cccc(C)c3n2)cc1` was tested, and the outcome was “inactive”.
In the case of `CN1CCN(c2ccccc2NC(=O)c2ccc(-c3cccc([N+](=O)[O-])c3)o2)CC1`, the outcome is reported as “inactive”.
For `O=C(O)C1CCCN1C(=O)OCc1ccccc1` (stereo not given), the outcome was “inactive”.
In the case of `COc1ccc([N+](=O)[O-])cc1NC(=S)NC(NC(=O)Cc1ccc(OC)c(OC)c1)C(Cl)(Cl)Cl` (stereo not given), the outcome is reported as “inactive”.
With `Cc1ccc(-c2ccc(/C=C(\C#N)C(=O)Nc3cc(C)nn3-c3ccccc3)o2)cc1` the outcome was “inactive”.
`Cc1cccc2cc(CN(Cc3cccs3)C(c3nnnn3C3CCCC3)C(C)C)c(=O)[nH]c12` (stereo not given) was tested, and the outcome was “inactive”.
In the case of `Cc1cccc(OCCSc2nc3ccccc3n2CC(=O)O)c1C`, the outcome is reported as “inactive”.
In the case of `CC(C)(C)c1ccc(OCCSc2nc3ccccc3n2CC(=O)O)cc1`, the outcome is reported as “inactive”.
For `COc1ccc(OC)c(/C=N/NC(=O)c2ccc(Cn3cc([N+](=O)[O-])cn3)o2)c1`, the outcome was “inactive”.
For `O=C(Nc1nc(-c2ccc(S(=O)(=O)N3CCCC3)cc2)cs1)c1cccs1`, the outcome was “inactive”.
With `Nc1cccc(S(=O)(=O)c2cccc(N)c2)c1` the outcome was “inactive”.
`Cc1ccc(/C=C(\CCC(=O)O)c2nc3ccccc3s2)cc1[N+](=O)[O-]` was tested, and the outcome was “inactive”.
With `Cc1c(NC(=O)CCN2C(=O)c3ccccc3C2=O)c(=O)n(-c2ccccc2)n1C` the outcome was “inactive”.
With `C=C(C)COc1ccc(-c2n[nH]c(C)c2-c2ccc(Br)cc2)c(O)c1` the outcome was “inactive”.
`CCc1ccc(OCc2ccc(C(=O)O)o2)cc1` was tested, and the outcome was “inactive”.
For `COc1ccc(N/C=C/c2nc(SC)nnc2C)cc1`, the outcome was “inactive”.
In the case of `CCC(OC(=O)c1cc2sccc2n1C)C(=O)NCc1ccco1` (stereo not given), the outcome is reported as “inactive”.
`Br.COc1cc(NS(=O)(=O)c2ccc(Nc3nc(-c4ccccc4)cs3)cc2)nc(OC)n1` was tested, and the outcome was “inactive”.
`COc1ccc(-c2nn3c(-c4ccccn4)nnc3s2)cc1OC` was tested, and the outcome was “inactive”.
With `COc1ccccc1-n1cc([C@@H]2C[C@H]3CN(c4ccccc4)C(=O)[C@]34CCCN24)cn1` the outcome was “inactive”.
With `CC(=O)OC(C(=O)NC1CCCCC1)c1ccc(Cl)cc1` (stereo not given) the outcome was “inactive”.
With `COc1ccc(-c2nnc(S/C(=C/c3ccc(Cl)cc3)C(=O)O)o2)cc1` the outcome was “inactive”.
`CC(C)C(=O)N1CCN(c2ccccc2NC(=O)c2cccc(Cl)c2)CC1` was tested, and the outcome was “inactive”.
In the case of `Cc1nc2ncccn2c1-c1csc(Nc2ccccc2)n1`, the outcome is reported as “inactive”.
`Cc1cccc(CNc2ncccc2C(=O)O)c1` was tested, and the outcome was “inactive”.
With `C=CCc1ccc(OCc2ccc(C(=O)O)o2)c(OC)c1` the outcome was “inactive”.
With `COC(=O)c1ccc(COc2ccccc2/C=N/Nc2cccc(C(=O)O)c2)cc1` the outcome was “inactive”.
In the case of `Cc1ccc(-n2c(SCc3cc(=O)n4ccsc4n3)nnc2-c2cccnc2)c(C)c1`, the outcome is reported as “inactive”.
For `COc1cccc(OCc2ccccc2Br)c1C(=O)O`, the outcome was “inactive”.
In the case of `CCc1nnc(NC(=O)CSc2nnc(CNc3ccc(F)cc3)n2C2CCCCC2)s1`, the outcome is reported as “inactive”.
In the case of `CN(C)CCN(C(=O)c1ccc(N2C(=O)CCC2=O)cc1)c1nc2cc3c(cc2s1)OCO3.Cl`, the outcome is reported as “inactive”.
For `Cc1cc(C)n2nc(C(=O)Nc3ccc(S(=O)(=O)N4CCCC4)cc3)nc2n1`, the outcome was “inactive”.
For `COc1ccc(/C=N/n2c(N)c(S(=O)(=O)c3cccs3)c3nc4ccccc4nc32)cc1OC`, the outcome was “inactive”.
In the case of `O=C(Oc1cccc(O)c1)C1CCCCC1`, the outcome is reported as “inactive”.
`COc1cc(NC(=O)c2cccs2)c(OC)cc1NC(=O)CCC(=O)Nc1cccc2ncccc12.Cl` was tested, and the outcome was “inactive”.
For `CC1(C)Cc2c(sc(NC(=O)c3ccc(Br)o3)c2C#N)CO1`, the outcome was “inactive”.
`C=CCNc1nc(=S)[nH]c2cc(OC)c(OC)cc12` was tested, and the outcome was “inactive”.
`Cc1nc(NC(=O)/C=C/c2ccc(Cl)cc2Cl)sc1C(=O)N(C)C` was tested, and the outcome was “inactive”.
With `O=C(COC(=O)/C=C/c1cccs1)Nc1ccc2ccccc2c1` the outcome was “inactive”.
For `O=C(C1CCCO1)N1CCN(C(=S)Nc2ccccc2C(F)(F)F)CC1` (stereo not given), the outcome was “inactive”.
With `COc1ccc(CC(=O)Nc2ccc(C(=O)Nc3nccs3)cc2)cc1OC` the outcome was “inactive”.
`CS(=O)(=O)c1ccc(C(=O)OCc2nnc(-c3ccccc3)o2)cc1[N+](=O)[O-]` was tested, and the outcome was “inactive”.
With `N#CC(c1ccc(Cl)nn1)c1ccc(Cl)cc1Cl` (stereo not given) the outcome was “inactive”.
For `Cc1cc(C)c2sc(N(CCN(C)C)C(=O)c3cc(Cl)sc3Cl)nc2c1.Cl`, the outcome was “inactive”.
